Laboratory results taken from PubChem BioAssay (Tox21).
Results filed as inconclusive are left out. The source made the active and inactive calls. Unless noted, calls come from the whole dose curve; as a rule, active = well fitted curve in the direction sought with a large enough effect in the repeat runs; inconclusive = weak or mixed curves; inactive = no such curve, though single readings can be large; an effect the other way counts as inactive or inconclusive.

Experiments:
[1] = target: Progesterone receptor (Homo sapiens) (UniProt P06401); assay: qHTS assay to identify small molecule agonists of the progesterone receptor (PR) signaling pathway (AID 1346784; calls by dose curve; note: nearly all actives have a fitted effect of over 30% in size)
Method in brief: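 Agonist mode, quantitative HTS format in a HEK 293T line expressing a UAS-controlled beta-lactamase reporter; 16 hr compound exposure at 37C in 2% charcoal-stripped FBS, then LiveBLAzer B/G FRET fluorescence.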

[2] = qHTS assay to identify small molecule antagonists of the progesterone receptor (PR) signaling pathway - cell viability counter screen (AID 1346798); note: series mostly up to about 92 µM; nearly all actives have a fitted effect of over 50% in size
Method in brief: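 Same-well multiplex: after 16 hr at 37C with compound and R5020 stimulation, HEK293T cells carrying a UAS-bla reporter received LiveBLAzer substrate (2 hr RT), then CellTiter-Glo (30 min RT) for luminescent viability.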

[3] = qHTS assay to identify small molecule agonists of the progesterone receptor (PR) signaling pathway - cell viability counter screen (AID 1346799; calls by dose curve; note: nearly all actives have a fitted effect of over 45% in size)
Method in brief: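 Counter screen for cytotoxicity: compound-treated PR-UAS-bla HEK293T cells (16 hr, 37C, 5% CO2) were assayed with CellTiter-Glo, luminescence measured after 30 min at room temperature.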

[4] = qHTS assay to identify small molecule agonists of the TGF-beta/Smad signaling pathway - cell viability counter screen (AID 1346829); note: top concentration of the series differs between compounds; nearly all actives have a fitted effect of over 45% in size
Method in brief: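 After overnight seating at 37 C and 5% CO2, reporter cells got compounds for 5 hr and FRET substrate for 2 hr; cell viability then came from CellTiter-Glo luminescence.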

[5] = qHTS assay to identify small molecule agonists of the TGF-beta/Smad signaling pathway (AID 1346859; active = well fitted activation curve with a large enough effect in the signal ratio in the repeat runs, not every such curve was filed as active; the % refers to the signal ratio; note: series mostly up to about 77 µM)
Method in brief: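 Smad-responsive beta-lactamase reporter cells (HEK 293T) received compounds from DMSO stocks after overnight attachment, were incubated 5 hr, then treated 2 hr with FRET substrate before dual-emission fluorescence measurement (405 nm excitation).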

[6] = target: Thyrotropin-releasing hormone receptor (Homo sapiens) (UniProt P34981); assay: qHTS assay to identify small molecule antagonists of the thyrotropin-releasing hormone receptor (TRHR) signaling pathway (AID 1346877; active = well fitted inhibition curve with a large enough effect in the repeat runs, not every such curve was filed as active; note: series mostly up to about 51 µM)
Method in brief: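 HEK293/TRHR cells, 18 h, 37 °C; Ca2+ dye 2 h; cpd 5 min RT; TRH 1 nM final; fluorescence read 3 min, 1 s intervals; 15 concs, triplicate.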

[7] = Human pregnane X receptor (PXR) small molecule agonists, qHTS cell viability counter screen (AID 1346977); note: nearly all actives have a fitted effect of over 50% in size; note: potency is the fitted concentration of half-maximal effect
Method in brief: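 Measures live-cell protease fluorescence (CellTiter-Fluor) in PXR-Luc HepG2 cells treated 24hr with compounds at 37C. Cells had 5hr to attach before pin transfer of DMSO solutions.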

[8] = target: Nuclear receptor subfamily 1 group I member 2 (Homo sapiens) (UniProt O75469); assay: Human pregnane X receptor (PXR) small molecule agonists, qHTS assay (AID 1346982); note: nearly all actives have a fitted effect of over 35% in size; note: potency is the fitted concentration of half-maximal effect
Method in brief: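 HepG2 PXR-Luc reporter line, 5% charcoal-stripped FBS; 5 hr pre-incubation, compound (DMSO) 24 hr at 37 C/5% CO2; ONE-Glo 30 min RT; luminescence read-out.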

[9] = qHTS assay to identify small molecule antagonists of the TGF-beta/Smad signaling pathway - cell viability counter screen (AID 1346824); note: nearly all actives have a fitted effect of over 50% in size
Method in brief: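 SBE-bla HEK 293T cells, incubated overnight, then compound plus 0.25 ng/mL TGF-beta1 (stock added) for 5 hr at 37 C. Viability was read in the same wells by CellTiter-Glo luminescence after 30 min at room temperature.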

[10] = target: Thyrotropin-releasing hormone receptor (Homo sapiens) (UniProt P34981); assay: qHTS assay to identify small molecule agonists of the thyrotropin-releasing hormone receptor (TRHR) signaling pathway (AID 1346891; calls by dose curve;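 note: HEK293 cells expressing TRHR with calcium dye readout; series mostly up to about 58 µM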)
Method in brief: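 Agonist-mode calcium mobilisation screen: TRHR-transfected HEK293 cells cultured overnight (18 h), dye-loaded for 2 h at 37 °C, exposed to compounds, and monitored by fluorescence for 3 min.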

[11] = Caspase-3/7 induction in HepG2 cells by small molecules, qHTS cell viability counter screen (AID 1346981); note: nearly all actives have a fitted effect of over 30% in size; note: potency is the fitted concentration of half-maximal effect
Method in brief: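 Fluorescence read-out of live-cell protease activity (CellTiter-Fluor) after 1 hr with reagent. This was measured in the same wells as the caspase-3/7 luminescence, on HepG2 cells exposed to DMSO-dissolved compounds for 16 hr at 37 C.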

[12] = target: Cytochrome P450 2D6 (Homo sapiens) (UniProt P10635); assay: Cytochrome P450 Family 2 Subfamily D Member 6 (CYP2D6) small molecule antagonists: luciferase reporter qHTS assay (AID 1671196); note: nearly all actives have a fitted effect of over 50% in size; note: potency is the fitted concentration of half-maximal effect
Method in brief: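 Luminogenic proluciferin substrate, CYP2D6 enzyme; 10 min RT preincubation with compound, NADPH regeneration system added, 1 h RT. Stop/detection reagent, 20 min RT, luminescence read (RLU). Signal proportional to CYP activity.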

[13] = qHTS assay to identify small molecule agonists of the estrogen receptor alpha (ER-alpha) signaling pathway in the presence of an antagonist - cell viability counter screen (AID 1259386);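 note: cells exposed to compounds for 22 h at 37 °C before the viability read; nearly all actives have a fitted effect of over 30% in size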; note: potency is the fitted concentration of half-maximal effect
Method in brief: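 Read-out: CellTiter-Fluor fluorescence after 1hr reagent incubation, measured in the same wells as the luciferase readout. VM7Luc4E2 cells were exposed to 15 compound concentrations with 10.0nM ICI-182,780 for 22hr at 37C.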

[14] = Caspase-3/7 induction in HepG2 cells by small molecules, qHTS assay (AID 1346978); note: nearly all actives have a fitted effect of over 15% in size; note: potency is the fitted concentration of half-maximal effect
Method in brief: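 Wild-type HepG2 cells, 2,000/well, settled 5 hr at 37 C and 5% CO2, then compound-treated for 17 hr; caspase-3/7 activity read by luminescent Caspase-Glo 3/7 after 30 min at room temperature.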

[15] = Caspase-3/7 induction in CHO-K1 cells by small molecules, qHTS cell viability counter screen (AID 1346979); note: nearly all actives have a fitted effect of over 35% in size; note: potency is the fitted concentration of half-maximal effect
Method in brief: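 In the same wells as the caspase read, viability of compound-treated wild-type CHO-K1 cells was assessed using CellTiter-Fluor, added after 16hr at 37C and measured by fluorescence following 1hr further incubation.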

[16] = Caspase-3/7 induction in CHO-K1 cells by small molecules, qHTS assay (AID 1346980); note: nearly all actives have a fitted effect of over 15% in size
Method in brief: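 Wild-type CHO-K1 cells exposed to compounds for 17hr at 37 C, 5% CO2. Caspase-3/7 activity then measured by Caspase-Glo 3/7 luminescence after 30min at room temperature.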

[17] = target: Nuclear receptor subfamily 1 group I member 2 (Rattus norvegicus) (UniProt Q9R1A7); assay: Rat pregnane X receptor (rPXR) activation by small molecules, qHTS assay (AID 1346983); conditions: rPXR luciferase reporter cells, One-Glo luminescence, 24 h; max activation: hits give high values; note: nearly all actives have a fitted effect of over 20% in size
Method in brief: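 Cell-based rPXR activation assay: rPXR cells, 2,000 per well, rested 5hr at 37 C, then exposed to compounds in DMSO for 24 hr at 37 C. Luciferase activity read by One-Glo luminescence after 30 min at room temperature.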

[18] = target: Progesterone receptor (Homo sapiens) (UniProt P06401); assay: qHTS assay to identify small molecule antagonists of the progesterone receptor (PR) signaling pathway (AID 1346795; active = well fitted inhibition curve with a large enough effect in the signal ratio in the repeat runs, not every such curve was filed as active; the % refers to the signal ratio; note: potency is the fitted concentration of half-maximal effect)
Method in brief: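 HEK293T PR-UAS-bla reporter cells in charcoal-stripped serum (2%) received compound after a 6 hr settling period, followed by R5020 agonist at 1 nM final; 16 hr incubation preceded the FRET substrate step and fluorescence measurement.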

[19] = target: Nuclear receptor subfamily 1 group I member 2 (Homo sapiens) (UniProt O75469); assay: CYP3A4 induction through human pregnane X receptor (PXR) by small molecules, qHTS assay (AID 1346984); note: nearly all actives have a fitted effect of over 40% in size
Method in brief: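 HepG2-derived DPX-2 line carrying PXR plus a CYP3A4-promoter luciferase reporter; cells plated 5 hr, compound-exposed 24 hr at 37C. CYP3A4 activity probed with 3uM (final) Luciferin-IPA for 3hr, then luciferase read after One-Glo.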

[20] = target: Nuclear receptor subfamily 1 group I member 2 (Homo sapiens) (UniProt O75469); assay: Human pregnane X receptor (PXR) activation by small molecules, qHTS assay (AID 1346985); note: nearly all actives have a fitted effect of over 40% in size; note: potency is the fitted concentration of half-maximal effect
Method in brief: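 DPX-2 cells (HepG2 co-transfected with a PXR response element and a CYP3A4-promoter luciferase construct) were seeded at 2,000 per well, rested 5 hr at 37C, then exposed to DMSO-dissolved compounds for 24 hr. Activation was read as luciferase luminescence.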
% is set by controls: 0 for no effect and ±100 for the full control effect.

Cytochrome P450 2D6 (Homo sapiens), sequence (P10635 whole entry, looked up): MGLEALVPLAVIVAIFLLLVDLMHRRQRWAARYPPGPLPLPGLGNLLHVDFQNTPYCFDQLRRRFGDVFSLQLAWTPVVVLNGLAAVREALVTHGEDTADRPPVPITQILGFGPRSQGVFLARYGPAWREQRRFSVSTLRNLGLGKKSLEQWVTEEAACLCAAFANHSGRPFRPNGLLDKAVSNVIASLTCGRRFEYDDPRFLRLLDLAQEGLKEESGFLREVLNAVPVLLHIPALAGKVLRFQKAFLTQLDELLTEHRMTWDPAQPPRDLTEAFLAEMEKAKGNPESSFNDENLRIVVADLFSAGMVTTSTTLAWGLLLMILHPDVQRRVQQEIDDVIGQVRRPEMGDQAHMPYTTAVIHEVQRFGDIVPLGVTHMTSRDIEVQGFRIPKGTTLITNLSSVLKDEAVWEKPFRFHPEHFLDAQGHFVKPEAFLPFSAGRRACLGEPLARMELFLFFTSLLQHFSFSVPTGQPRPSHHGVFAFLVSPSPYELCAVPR
Nuclear receptor subfamily 1 group I member 2 (Rattus norvegicus), sequence (Q9R1A7 whole entry, looked up): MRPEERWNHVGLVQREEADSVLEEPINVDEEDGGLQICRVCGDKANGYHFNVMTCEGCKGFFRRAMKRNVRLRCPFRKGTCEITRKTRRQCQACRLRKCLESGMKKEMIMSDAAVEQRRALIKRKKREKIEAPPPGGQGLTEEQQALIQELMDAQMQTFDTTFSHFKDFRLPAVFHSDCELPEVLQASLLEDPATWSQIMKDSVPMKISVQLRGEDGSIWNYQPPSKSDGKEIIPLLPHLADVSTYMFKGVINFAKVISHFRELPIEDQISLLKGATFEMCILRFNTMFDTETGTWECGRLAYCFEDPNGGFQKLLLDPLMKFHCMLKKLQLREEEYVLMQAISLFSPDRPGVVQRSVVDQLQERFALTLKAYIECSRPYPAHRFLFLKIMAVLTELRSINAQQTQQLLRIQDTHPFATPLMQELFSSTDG
Nuclear receptor subfamily 1 group I member 2 (Homo sapiens), sequence (O75469 whole entry, looked up): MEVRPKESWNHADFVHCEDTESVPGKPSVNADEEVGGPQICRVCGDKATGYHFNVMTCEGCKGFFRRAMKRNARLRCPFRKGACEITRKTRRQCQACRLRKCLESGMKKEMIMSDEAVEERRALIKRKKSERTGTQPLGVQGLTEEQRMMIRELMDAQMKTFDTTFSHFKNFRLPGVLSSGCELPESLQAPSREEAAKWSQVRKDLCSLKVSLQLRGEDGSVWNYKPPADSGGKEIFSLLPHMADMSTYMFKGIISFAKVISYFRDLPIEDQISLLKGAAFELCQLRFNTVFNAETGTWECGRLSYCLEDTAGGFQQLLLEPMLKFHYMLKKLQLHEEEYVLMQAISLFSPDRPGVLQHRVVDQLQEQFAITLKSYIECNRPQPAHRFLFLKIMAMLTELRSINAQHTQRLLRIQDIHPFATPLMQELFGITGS
Thyrotropin-releasing hormone receptor (Homo sapiens), sequence (P34981 whole entry, looked up): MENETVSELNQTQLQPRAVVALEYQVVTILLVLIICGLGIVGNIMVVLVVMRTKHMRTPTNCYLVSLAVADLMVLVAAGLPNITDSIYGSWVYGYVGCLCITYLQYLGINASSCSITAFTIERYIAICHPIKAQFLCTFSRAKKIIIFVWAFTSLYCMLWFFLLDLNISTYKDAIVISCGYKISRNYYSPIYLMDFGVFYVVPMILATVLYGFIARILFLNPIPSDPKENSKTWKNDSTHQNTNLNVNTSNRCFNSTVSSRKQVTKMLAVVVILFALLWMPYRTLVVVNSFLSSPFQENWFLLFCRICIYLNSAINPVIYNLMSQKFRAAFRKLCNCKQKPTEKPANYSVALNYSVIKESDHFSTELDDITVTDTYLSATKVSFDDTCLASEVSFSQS
Progesterone receptor (Homo sapiens), sequence (P06401 whole entry, looked up): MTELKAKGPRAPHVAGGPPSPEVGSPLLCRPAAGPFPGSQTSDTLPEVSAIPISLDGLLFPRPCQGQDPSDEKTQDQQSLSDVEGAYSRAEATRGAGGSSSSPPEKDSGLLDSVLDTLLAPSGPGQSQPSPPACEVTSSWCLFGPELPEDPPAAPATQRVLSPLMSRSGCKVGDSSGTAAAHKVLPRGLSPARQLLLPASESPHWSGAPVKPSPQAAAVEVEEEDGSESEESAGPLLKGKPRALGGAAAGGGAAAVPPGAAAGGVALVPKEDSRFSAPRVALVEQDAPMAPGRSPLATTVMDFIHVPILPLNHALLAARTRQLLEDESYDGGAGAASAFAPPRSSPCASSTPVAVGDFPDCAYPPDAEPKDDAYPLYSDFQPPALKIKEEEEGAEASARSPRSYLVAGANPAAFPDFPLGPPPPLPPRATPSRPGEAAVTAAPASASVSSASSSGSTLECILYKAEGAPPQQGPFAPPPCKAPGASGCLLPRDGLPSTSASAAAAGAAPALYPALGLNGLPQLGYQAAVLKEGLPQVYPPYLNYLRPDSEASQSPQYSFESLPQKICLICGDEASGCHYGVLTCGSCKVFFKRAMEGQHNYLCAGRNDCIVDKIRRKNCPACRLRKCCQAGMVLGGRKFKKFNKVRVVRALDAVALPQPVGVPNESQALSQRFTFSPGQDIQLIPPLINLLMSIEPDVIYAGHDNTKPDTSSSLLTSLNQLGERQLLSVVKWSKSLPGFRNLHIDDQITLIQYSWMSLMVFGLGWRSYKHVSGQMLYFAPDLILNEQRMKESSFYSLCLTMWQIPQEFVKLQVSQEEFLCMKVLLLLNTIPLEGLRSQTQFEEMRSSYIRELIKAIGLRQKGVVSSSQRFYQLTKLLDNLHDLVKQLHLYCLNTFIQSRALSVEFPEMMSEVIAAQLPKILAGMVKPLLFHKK

Nc1ccc(Cl)cc1[N+](=O)[O-]
inactive: Potency [1] | Potency [2] | Potency [3] | outcome [4] | outcome [5] | outcome [6] | Potency [7]
active: Potency [8] 60.5 µM

O=C(c1ccc(O)cc1)c1ccc(Cl)cc1
active: Potency [8] 24.9 µM | Potency [12] 64.7 µM
inactive: Potency [2] | outcome [9] | Potency [10] | Potency [11]

c1cc[c]([Bi]([c]2ccccc2)[c]2ccccc2)cc1
inactive: Potency [13] | outcome [9] | outcome [4] | outcome [5] | Potency [7] | Potency [14] | Potency [11]
active: Potency [15] 61.1 µM | Potency [8] 15.4 µM

CC1=C(/C=C/C(C)=C\C=C\C(C)=C\C(=O)O)C(C)(C)CCC1
active: Potency [8] 54.5 µM
inactive: Potency [2] | outcome [9] | outcome [4] | outcome [6] | Potency [10] | Potency [14] | outcome [16]

C(=C\c1ccccc1)/CN1CCN(C(c2ccccc2)c2ccccc2)CC1
inactive: Potency [13] | outcome [9] | outcome [4] | outcome [5] | outcome [6] | Potency [10] | Potency [14] | outcome [16] | Potency [11] | max activation [17] 1.1%

Fc1ccccc1[C@@H](F)COC1CCC(Nc2ncnc3[nH]ncc23)CC1 (stereo partly specified)
inactive: outcome [9] | outcome [4] | Potency [10] | Potency [14] | outcome [16] | Potency [8]
active: Potency [18] 27.3 µM | Potency [7] 27.3 µM | Potency [15] 30.6 µM

CC1C2CC(CC2C2CCCC(O)C2)C1(C)C (stereo unspecified)
active: Potency [15] 68.6 µM
inactive: Potency [13] | Potency [3] | outcome [9] | outcome [4] | outcome [5] | Potency [10] | Potency [11] | Potency [8] | Potency [12]

COc1ccc([C@@H]2Sc3ccccc3NC(=O)[C@@H]2O)cc1
inactive: Potency [13] | Potency [3] | outcome [9] | outcome [4] | outcome [5] | Potency [7] | Potency [14] | Potency [15] | outcome [16] | Potency [8]

CCOc1cc(N)c(Cl)cc1C(=O)NCC1CN(Cc2ccc(F)cc2)CCO1 (stereo unspecified)
active: Potency [8] 5.31 µM | Potency [20] 12.6 µM
inactive: Potency [2] | Potency [3] | outcome [9] | outcome [4] | outcome [5] | Potency [14] | Potency [15] | outcome [16] | max activation [17] 0.0903% | Potency [19] | Potency [12]

CSc1ccc(Oc2ccc(S(N)(=O)=O)cc2CN(C)C)cc1C
inactive: Potency [13] | Potency [3] | outcome [9] | outcome [4] | outcome [5] | outcome [6] | Potency [10] | Potency [14] | outcome [16] | Potency [11]
active: Potency [8] 19.3 µM

C[Si](NC1CCCCC1)(NC1CCCCC1)NC1CCCCC1
inactive: Potency [13] | outcome [9] | outcome [4] | outcome [5] | outcome [6] | Potency [10] | Potency [7] | Potency [14] | Potency [15] | Potency [8]

Cc1ccc(Nc2nccc(N(C)c3ccc4c(C)n(C)nc4c3)n2)cc1S(N)(=O)=O
active: Potency [15] 26.6 µM | Potency [8] 2.66 µM
inactive: Potency [1] | outcome [9] | outcome [4] | outcome [5] | outcome [6] | Potency [10] | outcome [16] | Potency [12]

CO[C@@]12[C@H](COC(N)=O)C3=C(C(=O)C(C)=C(N)C3=O)N1C[C@@H]1N[C@@H]12
active: Potency [7] 11.9 µM | Potency [14] 11.9 µM | Potency [15] 13.3 µM | Potency [11] 11.9 µM
inactive: Potency [1] | Potency [2] | outcome [9] | outcome [4] | outcome [5] | outcome [16] | Potency [8] | Potency [20]

CC[C@H](NC(=O)c1cc(F)ccc1NS(=O)(=O)c1cccc2cccnc12)c1ccccc1
inactive: Potency [13] | Potency [3] | outcome [9] | outcome [5] | Potency [10] | Potency [7] | Potency [14]
active: Potency [15] 46 µM | Potency [8] 0.46 µM

NC(=O)Cn1c(=O)cc(CCN2CCN(c3nccc4sccc34)CC2)c2ccc(F)cc21
active: Potency [12] 35.6 µM
inactive: Potency [18] | outcome [9] | outcome [6] | Potency [10] | Potency [14] | Potency [8]

Cc1cc2nc3ccc(=[N+](C)C)cc-3sc2cc1N
inactive: Potency [3] | outcome [9] | outcome [4] | outcome [5] | outcome [16] | Potency [8]
active: Potency [13] 29.8 µM | Potency [7] 13.3 µM | Potency [15] 1.88 µM | Potency [11] 23.7 µM | Potency [12] 5.49 µM

C/C=C/C=C/CCCCCCCO
active: Potency [8] 61.1 µM
inactive: Potency [1] | outcome [9] | outcome [5] | outcome [6] | Potency [10] | Potency [14] | outcome [16] | Potency [11]

CCCCN(CCCC)CCCOC(=O)c1ccc(N)cc1
inactive: Potency [2] | outcome [9] | outcome [5] | outcome [6] | Potency [10] | Potency [14] | Potency [15] | outcome [16] | Potency [11] | Potency [8] | max activation [17] 0.416% | Potency [19] | Potency [20]
active: Potency [12] 0.0219 µM
